The target of experiment [1] is Bile acid receptor (Homo sapiens) (UniProt Q96RI1). The experiment can be described thus: qHTS assay for small molecule agonists of farnesoid X receptor signaling (AID 588527).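 Note: series mostly up to about 77 µM; 0% = vehicle basal and 100% = reference agonist.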 Particulars: HEK293T FXR-UAS-bla, beta-lactamase ratio, 16 h; activation: stronger effect = higher value. An outline of the steps: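 Read-out: beta-lactamase reporter fluorescence with CCF4 substrate in GeneBLAzer FXR-UAS-bla HEK293T cells, after 16 h compound exposure at 37 C. Response scaled between DMSO basal (0%) and chenodeoxycholic acid at 100 uM (100%).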
Chain of Bile acid receptor (Homo sapiens) (Q96RI1 whole entry, looked up): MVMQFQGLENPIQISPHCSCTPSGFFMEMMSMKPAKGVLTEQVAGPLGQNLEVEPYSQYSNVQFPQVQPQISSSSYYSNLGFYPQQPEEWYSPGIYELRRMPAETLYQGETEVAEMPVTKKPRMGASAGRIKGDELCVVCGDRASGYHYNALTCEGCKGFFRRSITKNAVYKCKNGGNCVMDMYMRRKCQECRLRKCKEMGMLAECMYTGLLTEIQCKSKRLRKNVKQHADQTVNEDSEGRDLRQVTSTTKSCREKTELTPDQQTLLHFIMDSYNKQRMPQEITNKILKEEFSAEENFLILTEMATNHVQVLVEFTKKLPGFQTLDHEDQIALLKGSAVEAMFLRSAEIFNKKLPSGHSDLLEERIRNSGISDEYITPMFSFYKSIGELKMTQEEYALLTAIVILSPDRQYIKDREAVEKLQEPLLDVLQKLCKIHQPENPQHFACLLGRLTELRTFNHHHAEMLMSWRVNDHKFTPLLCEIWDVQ
For orientation: Quantitative high-throughput screening tests each substance at several concentrations.

For experiment [2], the target named is Glucocorticoid receptor (Homo sapiens) (UniProt P04150). The experiment is described as follows: qHTS assay for small molecule agonists of glucocorticoid receptor signaling (AID 588532; active = well fitted curve in the direction sought with a large enough effect in the signal ratio, with a control signal flat; the % refers to the signal ratio;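 note: 100% = dexamethasone at 0.1 µM and 0% = DMSO only wells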). Particulars: HeLa MMTV-bla, beta-lactamase ratio, agonist, 18 h; activation: stronger effect = higher value, percent of dexamethasone control, DMSO zero. An outline of the steps: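 Titration series, up to 92 uM, applied to GRE-bla HeLa cells for 18 h at 37 C. Detection by CCF4 FRET substrate after 2 h at RT.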
Chain of Glucocorticoid receptor (Homo sapiens) (P04150 whole entry, looked up): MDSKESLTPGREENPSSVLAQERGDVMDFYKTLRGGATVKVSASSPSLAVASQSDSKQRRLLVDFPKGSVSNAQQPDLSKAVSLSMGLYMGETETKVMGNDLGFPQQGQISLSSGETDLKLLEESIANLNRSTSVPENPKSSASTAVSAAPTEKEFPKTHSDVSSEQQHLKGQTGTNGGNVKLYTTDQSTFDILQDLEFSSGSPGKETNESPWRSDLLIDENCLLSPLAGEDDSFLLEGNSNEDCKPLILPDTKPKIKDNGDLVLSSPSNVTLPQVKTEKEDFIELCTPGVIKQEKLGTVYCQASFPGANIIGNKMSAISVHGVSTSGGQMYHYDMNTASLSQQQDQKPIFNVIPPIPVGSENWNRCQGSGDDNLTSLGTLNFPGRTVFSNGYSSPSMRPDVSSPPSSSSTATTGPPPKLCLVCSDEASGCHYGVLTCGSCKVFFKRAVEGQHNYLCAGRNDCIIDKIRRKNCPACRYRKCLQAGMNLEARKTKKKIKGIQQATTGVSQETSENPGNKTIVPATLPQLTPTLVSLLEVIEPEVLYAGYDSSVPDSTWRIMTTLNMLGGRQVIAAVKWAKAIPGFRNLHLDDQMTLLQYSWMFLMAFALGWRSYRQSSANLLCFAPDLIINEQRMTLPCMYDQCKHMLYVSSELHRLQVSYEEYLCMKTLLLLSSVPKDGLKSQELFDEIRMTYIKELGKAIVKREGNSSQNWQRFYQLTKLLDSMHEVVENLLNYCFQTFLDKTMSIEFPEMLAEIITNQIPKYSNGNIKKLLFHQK

Experiment [3] concerns the target Vitamin D3 receptor (Homo sapiens) (UniProt P11473). The experiment can be described thus: qHTS assay for small molecule agonists of vitamin D receptor signaling (AID 588543).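 Note: 0% = DMSO basal and 100% = reference agonist control.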 An outline of the steps:
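Measured: β-lactamase reporter activity (CCF4, 405 nm excitation, 460/530 nm emission) in HEK293T VDR-UAS-bla cells after 16 h compound exposure at 37 °C. Normalization against 50 nM 1α,25-dihydroxyvitamin D3 and DMSO; Hill-fit EC50.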

Experiment [4] addresses Thyroid hormone receptor beta (Homo sapiens) (UniProt P10828). The experiment can be described thus: qHTS assay for small molecule agonists of thyroid hormone receptor beta signaling (AID 588545).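 Note: 0% = DMSO only and 100% = 10 nM T3.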 An outline of the steps: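 Efficacy and EC50 values derive from Hill fits of qHTS titration data, normalized to 10 nM T3 and DMSO-only wells. HEK 293 reporter cells were stimulated for 18 hrs at 37 C, with beta-lactamase activity measured by CCF4 fluorescence.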

Experiment [5] can be described thus: qHTS assay for small molecule activators of the p53 signaling pathway (AID 651743; active = well fitted activation curve with a large enough effect in the signal ratio, not every such curve was filed as active; the % refers to the signal ratio; note: potency is the fitted concentration of half-maximal effect; for activation: series mostly up to about 92 µM; % of control where 0% means no effect). Conditions: HCT-116 p53RE-bla, beta-lactamase FRET ratio, 16 h; activation: stronger effect = higher value. Summed up: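 Agonist-mode quantitative HTS in HCT-116 cells carrying a p53-response-element beta-lactamase reporter; 16 h compound treatment at 37 C, then FRET substrate loading for 2 h at room temperature and fluorescence read.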

Experiment [6] is described as follows: qHTS assay for small molecule activators of the nuclear factor-kappa B (NF-kB) signaling pathway (AID 651749; active = well fitted activation curve with a large enough effect in the signal ratio; the % refers to the signal ratio; note: series mostly up to about 77 µM; % of control where 0% means no effect). Conditions: NF-kB-bla ME-180 cells, beta-lactamase FRET ratio, 16 h; activation: stronger effect = higher value. Summed up:
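Human ME-180 cervical cells with an NF-kB-bla construct; compounds added via 23 nL pin transfer, DMSO as vehicle; incubation 16 hr. Reporter activity measured by FRET disruption.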

Experiment [7] can be described thus: qHTS assay for environmental chemicals that activate the Aryl hydrocarbon Receptor (AhR) signaling pathway (AID 651777; active = well fitted curve in the direction sought with a large enough effect; an effect the other way counts as inactive or inconclusive; note: % of control where 0% means no effect; nearly all actives have a fitted effect of over 15% in size). Conditions: 1A2-DRE human hepatoma cells, luciferase, 24 h; activation: stronger effect = higher value. An outline of the steps:
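Following a 24 hr incubation with test chemicals at 37 C and 5% CO2, 1A2-DRE human hepatoma cells received One-Glo reagent; after 30 min at room temperature, luciferase output reflected CYP1A2 induction via AhR.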

The target of experiment [8] is Peroxisome proliferator-activated receptor alpha (Homo sapiens) (UniProt Q07869). The experiment is described as follows: qHTS assay for small molecule agonists of the peroxisome proliferator-activated receptor alpha (PPARalpha) signaling pathway (AID 651778; active = well fitted curve in the direction sought with a large enough effect; an effect the other way counts as inactive or inconclusive; note: % of control where 0% means no effect). Particulars: PathHunter PPARalpha complementation, chemiluminescence, 6 h; max response: stronger effect = higher value. Summed up: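 Cells plated at 2,000/well and held overnight at 37 C, 5% CO2, then compound added by pin tool for 6 hr; after PathHunter detection reagent and 60 min at room temperature, chemiluminescence from enzyme complementation was read.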
Chain of Peroxisome proliferator-activated receptor alpha (Homo sapiens) (Q07869 whole entry, looked up): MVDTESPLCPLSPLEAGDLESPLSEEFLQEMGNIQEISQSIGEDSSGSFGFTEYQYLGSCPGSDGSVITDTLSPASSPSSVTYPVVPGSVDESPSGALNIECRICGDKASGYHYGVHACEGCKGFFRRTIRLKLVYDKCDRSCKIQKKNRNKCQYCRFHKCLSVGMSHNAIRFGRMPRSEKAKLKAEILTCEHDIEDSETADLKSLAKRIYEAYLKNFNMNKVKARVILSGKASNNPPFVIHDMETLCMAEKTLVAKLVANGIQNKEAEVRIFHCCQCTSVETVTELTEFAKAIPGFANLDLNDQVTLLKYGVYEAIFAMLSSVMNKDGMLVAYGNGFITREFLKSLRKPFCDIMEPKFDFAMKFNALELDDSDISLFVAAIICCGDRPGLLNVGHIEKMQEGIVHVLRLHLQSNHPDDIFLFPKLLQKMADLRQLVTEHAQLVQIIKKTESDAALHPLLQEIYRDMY

A short description of experiment [9]: qHTS assay for small molecule agonists of the antioxidant response element (ARE) signaling pathway measured by Nrf2-dependant transcriptional activity - cell viability counter screen (AID 720653; active = well fitted curve in the direction sought with a large enough effect in the repeat runs; an effect the other way counts as inactive or inconclusive; note: % is set by controls: 0 for no effect and ±100 for the full control effect). Particulars: ARE-bla HepG2 viability, CellTiter-Glo ATP luminescence, 16 h; max response: stronger effect = lower value. Summed up: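 ARE-bla HepG2 cells (2,000/well) rested 5 hrs at 37C/5% CO2, then exposed to compounds in DMSO for 16 hrs. Viability was read in the same wells as intracellular ATP by luminescence, 30 min at room temperature after reagent addition.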

In experiment [10] the target is Nuclear receptor subfamily 1 group I member 2 (Rattus norvegicus) (UniProt Q9R1A7). The experiment is described as follows: qHTS assay for small molecule activators of the rat pregnane X receptor (rPXR) signaling pathway (AID 651751; call rule not given here; note: 0% is about no effect). Particulars: rPXR reporter cells, luciferase (One-Glo), 24 h.
Chain of Nuclear receptor subfamily 1 group I member 2 (Rattus norvegicus) (Q9R1A7 whole entry, looked up): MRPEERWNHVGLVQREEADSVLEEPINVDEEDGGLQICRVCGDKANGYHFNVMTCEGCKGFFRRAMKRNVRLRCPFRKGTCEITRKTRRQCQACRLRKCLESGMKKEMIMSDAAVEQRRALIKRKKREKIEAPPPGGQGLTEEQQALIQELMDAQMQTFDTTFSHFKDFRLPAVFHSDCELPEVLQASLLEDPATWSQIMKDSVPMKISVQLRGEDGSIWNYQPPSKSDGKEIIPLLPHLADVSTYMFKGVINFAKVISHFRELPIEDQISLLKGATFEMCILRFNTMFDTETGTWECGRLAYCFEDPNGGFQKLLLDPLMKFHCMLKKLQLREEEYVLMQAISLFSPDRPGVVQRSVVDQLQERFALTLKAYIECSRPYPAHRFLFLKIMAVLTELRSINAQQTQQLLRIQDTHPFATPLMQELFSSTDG
For experiment [11], the target named is Bile acid receptor (Homo sapiens) (UniProt Q96RI1). The experiment is described as follows: qHTS assay for small molecule antagonists of farnesoid X receptor signaling (AID 588526). Note: % is set by controls: 0 for no effect and ±100 for the full control effect. Summed up: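 Concentration-response titrations were fitted to the Hill equation for half-maximal inhibition and maximal response, with data normalised to 50 uM chenodeoxycholic acid and DMSO control wells. Cells: FXR-UAS-bla HEK293T, dialyzed FBS.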

Experiment [12] has as its target Vitamin D3 receptor (Homo sapiens) (UniProt P11473). The experiment is described as follows: qHTS assay for small molecule antagonists of vitamin D receptor signaling (AID 588541).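 Note: receptor activated by calcitriol during compound treatment; series mostly up to about 77 µM; % is set by controls: 0 for no effect and ±100 for the full control effect.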 An outline of the steps:
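VDR-UAS-bla HEK293T cells (2000/well, 2% charcoal-stripped FBS) were treated with titrated compounds plus 1-alpha,25-dihydroxyvitamin D3 (50 nM or 3 nM final) for 16 h at 37 C. CCF4 beta-lactamase fluorescence was read; Hill fits gave IC50.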

Experiment [13] is described as follows: qHTS assay for small molecule antagonists of retinoid X receptor alpha signaling (AID 588546; active = well fitted inhibition curve with a large enough effect in the signal ratio, with a control signal flat, not every such curve was filed as active; the % refers to the signal ratio;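 note: cells stimulated with 9-cis-retinoic acid as agonist; % is set by controls: 0 for no effect and ±100 for the full control effect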). Conditions: HEK293T RXRa-UAS-bla, beta-lactamase ratio, antagonist mode; measured here: W530 green channel, cytotoxicity proxy. Summed up:
(§1)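 Beta-lactamase reporter inhibition, read as CCF4 fluorescence ratio (ex 405, em 460/530 nm) after 2 h at RT. HEK293T UAS-bla cells, 2500/well, were stimulated with 9-cis-RA at 500 or 100 nM final alongside test compound for 18 h at 37 C.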

For experiment [14], the target named is Retinoic acid receptor RXR-alpha (Homo sapiens) (UniProt P19793). The experiment is described as above. Particulars: HEK293T RXRa-UAS-bla, beta-lactamase ratio, antagonist mode. Summed up: as §1
Chain of Retinoic acid receptor RXR-alpha (Homo sapiens) (P19793 whole entry, looked up): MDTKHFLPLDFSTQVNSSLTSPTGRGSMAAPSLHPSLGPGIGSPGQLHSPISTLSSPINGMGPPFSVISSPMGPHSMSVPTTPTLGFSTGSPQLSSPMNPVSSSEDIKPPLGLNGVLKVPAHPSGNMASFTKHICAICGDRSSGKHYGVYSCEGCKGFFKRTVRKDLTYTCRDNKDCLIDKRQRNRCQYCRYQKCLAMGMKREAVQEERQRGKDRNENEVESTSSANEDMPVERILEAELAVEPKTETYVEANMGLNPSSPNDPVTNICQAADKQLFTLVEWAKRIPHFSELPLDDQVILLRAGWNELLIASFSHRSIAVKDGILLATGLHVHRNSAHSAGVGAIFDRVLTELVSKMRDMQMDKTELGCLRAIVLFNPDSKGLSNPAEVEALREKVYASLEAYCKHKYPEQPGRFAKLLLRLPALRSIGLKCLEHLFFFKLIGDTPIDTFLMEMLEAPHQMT
The nature of experiment [15]: qHTS assay for small molecule agonists of the antioxidant response element (ARE) signaling pathway (AID 651741; active = well fitted activation curve with a large enough effect in the signal ratio; the % refers to the signal ratio; note: potency is the fitted concentration of half-maximal effect; for activation: % of control where 0% means no effect). Summed up:
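Reporter: beta-lactamase under ARE, stably in HepG2. Exposure: 16 h, 37 C, compounds delivered in DMSO by pin tool after 5 h cell preincubation. Readout: FRET substrate fluorescence after 2 h at RT.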

Experiment [16] in a line: qHTS assay for small molecule agonists of the antioxidant response element (ARE) signaling pathway measured by Nrf2-dependant transcriptional activity (AID 720636; active = well fitted curve in the direction sought with a large enough effect in the repeat runs; an effect the other way counts as inactive or inconclusive;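 note: HepG2 cells with an ARE-driven luciferase reporter; % of control where 0% means no effect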). Summed up: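 ONE-Glo luminescence, read 30 min after reagent addition at room temperature, reflected ARE reporter activity in HepG2 cells that had been incubated with compound for 16 hr at 37 C in 1% dialyzed FBS.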

The nature of experiment [17]: qHTS assay for cell viability of HEK293 cells (AID 743288; active = well fitted curve in the direction sought with a large enough effect; an effect the other way counts as inactive or inconclusive; note: % is set by controls: 0 for no effect and ±100 for the full control effect; nearly all actives have a fitted effect of over 50% in size). Conditions: ATP luminescence (CellTiter-Glo), 18 h; max response: stronger effect = lower value. Summed up: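 HEK293, 18 h, 37 C, ATP luminescence. Cells at 2,000/well were allowed at least 5 h to settle before dosing; CellTiter-Glo developed 30 min at RT.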
Experiment [18] in a line: qHTS assay for cell viability of the p53RE-bla HCT-116 cell line (AID 743292; active = well fitted curve in the direction sought with a large enough effect; an effect the other way counts as inactive or inconclusive; note: % is set by controls: 0 for no effect and ±100 for the full control effect; nearly all actives have a fitted effect of over 55% in size). An outline of the steps: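 After plating at 4,000 cells per well and a 5 h rest at 37 C, HCT-116 cells carrying p53RE-bla received test chemicals in DMSO. Sixteen hours later at 37 C, CellTiter-Glo was added and luminescence recorded following 30 min at room temperature.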
Experiment [19] deals with Thyroid hormone receptor beta (Homo sapiens) (UniProt P10828). The experiment can be described thus: qHTS assay for small molecule antagonists of thyroid hormone receptor beta signaling (AID 588547; active = well fitted inhibition curve with a large enough effect in the signal ratio, with a control signal flat, not every such curve was filed as active; the % refers to the signal ratio). Conditions: TR-UAS-bla HEK293, beta-lactamase ratio, antagonist mode, 18 h. An outline of the steps: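 TR-UAS-bla GripTite HEK293 cells in 2% charcoal/dextran FBS medium were preincubated 4 h at 37 C, given compound (0.59 nM to 92 uM) plus 0.4 nM T3 (final) for 18 h, then CCF4 for 2 h at RT; Hill fit gave IC50.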
Chain of Thyroid hormone receptor beta (Homo sapiens) (P10828 whole entry, looked up): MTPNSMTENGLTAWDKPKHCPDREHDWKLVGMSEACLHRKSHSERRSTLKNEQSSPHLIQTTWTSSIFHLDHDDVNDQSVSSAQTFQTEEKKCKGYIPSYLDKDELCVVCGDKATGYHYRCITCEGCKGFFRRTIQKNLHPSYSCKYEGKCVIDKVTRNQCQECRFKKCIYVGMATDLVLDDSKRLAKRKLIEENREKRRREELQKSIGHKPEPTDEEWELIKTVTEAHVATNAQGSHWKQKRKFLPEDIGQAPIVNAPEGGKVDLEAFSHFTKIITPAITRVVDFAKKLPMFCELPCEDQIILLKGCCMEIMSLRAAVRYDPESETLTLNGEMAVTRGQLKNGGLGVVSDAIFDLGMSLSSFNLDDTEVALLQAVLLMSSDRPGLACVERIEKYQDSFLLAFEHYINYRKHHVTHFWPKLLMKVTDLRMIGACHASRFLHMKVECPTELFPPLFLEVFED

Experiment [20] deals with Peroxisome proliferator-activated receptor delta (Homo sapiens) (UniProt Q03181). The experiment can be described thus: qHTS assay for small molecule agonists of peroxisome proliferator-activated receptor delta signaling (AID 588534).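 Note: 0% = DMSO basal wells and 100% = positive control agonist at 10 µM.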 Summed up: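 Agonist-mode beta-lactamase reporter readout (CCF4 dye, 2 h at RT) after 18 h at 37 °C exposure to a titration; Hill-equation fitting gave EC50 and maximal response.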
Chain of Peroxisome proliferator-activated receptor delta (Homo sapiens) (Q03181 whole entry, looked up): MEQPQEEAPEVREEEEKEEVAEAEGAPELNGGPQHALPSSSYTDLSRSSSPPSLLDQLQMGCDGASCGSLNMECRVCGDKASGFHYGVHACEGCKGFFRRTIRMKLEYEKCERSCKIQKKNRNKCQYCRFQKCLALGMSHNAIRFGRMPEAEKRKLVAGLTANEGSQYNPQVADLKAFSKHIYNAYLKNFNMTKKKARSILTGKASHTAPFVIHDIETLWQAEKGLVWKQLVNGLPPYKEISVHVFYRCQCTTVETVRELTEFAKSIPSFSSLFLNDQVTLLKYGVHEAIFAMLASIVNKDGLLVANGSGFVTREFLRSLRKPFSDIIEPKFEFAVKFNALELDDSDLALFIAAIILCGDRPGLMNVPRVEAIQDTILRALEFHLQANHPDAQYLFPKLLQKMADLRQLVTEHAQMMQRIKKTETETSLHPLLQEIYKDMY

Several values for one entry are separate records, joined by “and”; a condition that tells them apart may be missing. Equal entries are not always repeated. Inconclusive results are not listed. Activity calls are given as the source filed them. Unless noted, calls come from the whole dose curve.

Chain of Vitamin D3 receptor (Homo sapiens) (P11473 whole entry, looked up): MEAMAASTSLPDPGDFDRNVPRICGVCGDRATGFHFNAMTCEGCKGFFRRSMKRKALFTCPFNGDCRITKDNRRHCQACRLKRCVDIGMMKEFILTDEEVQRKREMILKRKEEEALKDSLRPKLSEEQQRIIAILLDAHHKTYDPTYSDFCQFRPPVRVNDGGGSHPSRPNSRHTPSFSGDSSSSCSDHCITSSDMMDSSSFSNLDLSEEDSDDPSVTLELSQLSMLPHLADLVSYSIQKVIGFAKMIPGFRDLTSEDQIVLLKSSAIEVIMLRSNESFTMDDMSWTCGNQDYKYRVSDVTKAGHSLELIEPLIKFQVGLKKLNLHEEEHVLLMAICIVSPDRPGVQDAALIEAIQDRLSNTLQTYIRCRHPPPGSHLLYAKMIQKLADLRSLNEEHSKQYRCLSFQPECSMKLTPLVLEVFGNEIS

For the compound `CCCCCCCCCCCCC1=C(OC(C)=O)C(=O)c2ccccc2C1=O`, the activation in experiment [1] was -0.713% (inactive); in [2], -3.65% (inactive); in experiment [6], -0.928% (inactive); in experiment [7] it was 1.53% (inactive). Besides, in [3], the compound was classed as inactive. The Potency result in [4] was “inactive”. Further, the Potency in experiment [5] is 11.2 µM (active). The max response in experiment [8] was -5.69% (inactive); in experiment [9], -15.3% (inactive); in experiment [10], 0.383% (inactive).
For `CCNc1nc(NC(C)C)nc(OC)n1`, the Potency result in experiment [11], in experiment [12], in experiment [4], in experiment [15], in [16] and in experiment [18] was “inactive” each time. Moreover, the activation was -2.29% (inactive) in experiment [1]; -1.69% (inactive) in [2]; -0.985% (inactive) in [5]; -1.42% (inactive) in experiment [6]; 0.686% (inactive) in experiment [7]. Besides, the max response in [13] is -8.69%; in [14], 2.56% (inactive); in experiment [8], -1.03% (inactive); in experiment [9] it was 6.46% (inactive); in [17], 0.985% (inactive); in [10] it was 0.846% (inactive).
For the compound `CCC(C)c1ccc(O)cc1` (centres undefined), the Potency entry in experiment [11], in [4], in experiment [16] and in experiment [18] was “inactive” throughout. The results for the activation in [1], in [2] and in experiment [6] were -4.25% (inactive), 2.12% (inactive) and -0.802% (inactive), respectively. Also, the max response in [13] was -3.19%; in experiment [14], -17.8% (inactive); in experiment [8], -0.201% (inactive); in experiment [9], -2.59% (inactive); in experiment [17] it was -7.5% (inactive); in experiment [10], -4.44% (inactive). Moreover, in [19], the activity change % (negative = inhibition) was 6.18% (inactive).
As for `c1ccc2c(c1)c1cccc3ccc4cccc2c4c31`, the activation in [1] is -3.29% (inactive) and 7.3% (inactive). Also, the compound was classed as inactive in experiment [20] and in experiment [3]. Also, the Potency entry in [4] and in experiment [16] was “inactive” each time. The Potency in experiment [15] is 6.86 µM (active).
Regarding `COP(=O)(OC)Oc1nc(Cl)c(Cl)cc1Cl`, the Potency result in [11], in experiment [12], in [4], in experiment [16] and in [18] was “inactive” in each case. In addition, the activation in experiment [1] is -2.92% (inactive); in experiment [5], 6.76% (inactive); in experiment [6], 1.02% (inactive); in experiment [7], 1.43% (inactive). Moreover, the outcome in experiment [3] was inactive. Moreover, the max response in experiment [13] was -0.949%; in [14], 1.04% (inactive); in [8], -0.672% (inactive); in experiment [9] it was -0.97% (inactive); in experiment [17], -6.19% (inactive); in [10], 0.764% (inactive). Besides, the activity change % (negative = inhibition) in experiment [19] was -14.5% (inactive). Moreover, the Potency in experiment [15] is 48.6 µM (active).
As to `O=CNC(N1CCN(C(NC=O)C(Cl)(Cl)Cl)CC1)C(Cl)(Cl)Cl` (centres undefined), the activation is -2.65% (inactive) in [2], -7.11% (inactive) in experiment [5], -2.29% (inactive) in experiment [6] and 0.502% (inactive) in experiment [7]. Moreover, the call in [20] and in [3] was inactive. For the same compound, the Potency entry in experiment [12], in [4], in experiment [16] and in experiment [18] was “inactive” throughout. Besides, the activity change % (negative = inhibition) in [19] is -18.1% (inactive). In addition, the values for the max response in experiment [8], in experiment [9] and in experiment [17] were -1.75% (inactive), -22.2% (inactive) and -20.2% (inactive), respectively.

Values taken from PubChem BioAssay (NCATS).
